# Article PMC7862700, “An all-to-all approach to the identification of sequence-specific readers for epigenetic DNA modifications on cytosine”
# Assays:
# Assay in all cases: DAPPL (digital affinity profiling via proximity ligation, sequencing); 10 mM Tris-HCl pH 7.5, 50 mM NaCl, 1 mM DTT, 4% glycerol, room temperature, 30 min; GST-TFs on glutathione beads, 16-mer random dsDNA library, 0.1% formaldehyde crosslink after washing; high values mean tight binding
# Settings in all cases: protein: recombinant; tags: N-terminal GST; dsDNA, one strand shown
# ELF4 = ELF4 (Homo sapiens, UniProt Q99607 1-663)
# How it was run: (§1)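 Binding signal is each hexamer's read frequency for a factor divided by its frequency in the tag-only sample. The factors were GST-fused human transcription factors from yeast, captured on glutathione beads, DNA-barcoded and pooled with that sample. Pools were incubated with 200 nmole of a random double-stranded 16-mer DNA library in Tris/NaCl/DTT/glycerol buffer at room temperature for 30 min, then washed, crosslinked with 0.1% formaldehyde, proximity-ligated with BsaI/T4 ligase (1 h, 37 °C), PCR-amplified and sequenced on an Illumina NextSeq500.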
# ETV2 = target: T1, ETV2 (Homo sapiens, UniProt O00321 1-342)
# T1 sequence: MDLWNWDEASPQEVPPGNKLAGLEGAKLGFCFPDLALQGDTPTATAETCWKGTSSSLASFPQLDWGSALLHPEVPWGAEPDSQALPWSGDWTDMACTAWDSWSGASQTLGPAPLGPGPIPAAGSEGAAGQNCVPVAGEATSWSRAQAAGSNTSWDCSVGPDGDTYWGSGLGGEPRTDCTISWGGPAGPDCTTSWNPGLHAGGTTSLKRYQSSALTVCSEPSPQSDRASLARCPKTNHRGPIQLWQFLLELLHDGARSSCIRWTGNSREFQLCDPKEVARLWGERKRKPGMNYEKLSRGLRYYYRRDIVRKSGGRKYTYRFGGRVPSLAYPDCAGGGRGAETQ
# How it was run: as §1
# ELF3 = target: T2, ELF3 (Homo sapiens, UniProt P78545 1-371)
# T2 sequence: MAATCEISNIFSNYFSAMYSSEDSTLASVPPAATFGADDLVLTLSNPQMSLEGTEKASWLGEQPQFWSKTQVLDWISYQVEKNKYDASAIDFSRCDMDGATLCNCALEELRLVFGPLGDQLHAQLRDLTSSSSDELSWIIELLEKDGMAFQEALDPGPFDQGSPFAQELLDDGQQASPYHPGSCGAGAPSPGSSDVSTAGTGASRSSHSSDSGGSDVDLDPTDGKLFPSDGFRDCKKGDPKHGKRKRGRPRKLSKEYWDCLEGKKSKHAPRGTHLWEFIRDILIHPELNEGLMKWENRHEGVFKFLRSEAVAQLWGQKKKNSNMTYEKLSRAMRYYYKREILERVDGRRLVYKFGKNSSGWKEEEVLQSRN
# How it was run: as §1
# ETV1 = ETV1 (Homo sapiens, UniProt P50549 1-477)
# How it was run: as §1
# ERF = target: T3, ERF (Homo sapiens, UniProt P50548 1-548)
# T3 sequence: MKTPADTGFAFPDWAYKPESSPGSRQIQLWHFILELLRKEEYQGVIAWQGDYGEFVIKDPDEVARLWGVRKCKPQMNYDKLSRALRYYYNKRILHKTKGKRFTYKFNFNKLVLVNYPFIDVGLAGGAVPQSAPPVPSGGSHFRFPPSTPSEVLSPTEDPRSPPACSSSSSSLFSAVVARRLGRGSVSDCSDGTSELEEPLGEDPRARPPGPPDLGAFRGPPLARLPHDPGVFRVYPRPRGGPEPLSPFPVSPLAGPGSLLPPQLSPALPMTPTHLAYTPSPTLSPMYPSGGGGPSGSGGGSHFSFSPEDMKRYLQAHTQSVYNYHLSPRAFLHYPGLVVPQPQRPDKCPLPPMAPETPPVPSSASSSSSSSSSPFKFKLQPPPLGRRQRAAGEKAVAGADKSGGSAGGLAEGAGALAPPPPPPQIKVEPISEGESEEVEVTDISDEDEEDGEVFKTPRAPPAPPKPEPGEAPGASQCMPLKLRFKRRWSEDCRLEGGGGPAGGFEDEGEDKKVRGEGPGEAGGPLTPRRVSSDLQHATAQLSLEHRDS
# How it was run: as §1
# ETV3L = target: T4, ETV3L (Homo sapiens, UniProt Q6ZN32 1-361)
# T4 sequence: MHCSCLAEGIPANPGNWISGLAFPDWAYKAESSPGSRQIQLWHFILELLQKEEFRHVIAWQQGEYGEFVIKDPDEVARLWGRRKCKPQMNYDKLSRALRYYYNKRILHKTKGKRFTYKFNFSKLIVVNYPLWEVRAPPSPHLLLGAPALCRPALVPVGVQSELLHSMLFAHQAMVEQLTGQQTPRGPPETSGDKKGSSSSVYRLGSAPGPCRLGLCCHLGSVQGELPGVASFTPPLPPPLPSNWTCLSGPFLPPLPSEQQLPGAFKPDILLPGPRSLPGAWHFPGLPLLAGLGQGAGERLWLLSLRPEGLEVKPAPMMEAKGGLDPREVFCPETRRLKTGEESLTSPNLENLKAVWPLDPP
# How it was run: as §1
# ETS2 = target: T5, ETS2 (Homo sapiens, UniProt P15036 1-469)
# T5 sequence: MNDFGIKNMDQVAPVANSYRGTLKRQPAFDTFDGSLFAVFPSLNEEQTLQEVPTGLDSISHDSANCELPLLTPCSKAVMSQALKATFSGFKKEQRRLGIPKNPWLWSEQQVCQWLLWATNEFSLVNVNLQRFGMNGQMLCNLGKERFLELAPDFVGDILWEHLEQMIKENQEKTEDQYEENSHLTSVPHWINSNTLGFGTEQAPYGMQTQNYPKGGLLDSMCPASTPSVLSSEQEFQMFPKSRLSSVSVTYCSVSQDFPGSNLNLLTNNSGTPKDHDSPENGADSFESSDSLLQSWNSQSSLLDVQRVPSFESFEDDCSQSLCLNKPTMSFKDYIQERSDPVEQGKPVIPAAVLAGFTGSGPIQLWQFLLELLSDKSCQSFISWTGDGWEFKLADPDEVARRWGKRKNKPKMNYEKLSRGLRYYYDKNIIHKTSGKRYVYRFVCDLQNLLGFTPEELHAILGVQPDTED
# How it was run: as §1
# ETV7 = target: T6, ETV7 (Homo sapiens, UniProt Q9Y603 1-341)
# T6 sequence: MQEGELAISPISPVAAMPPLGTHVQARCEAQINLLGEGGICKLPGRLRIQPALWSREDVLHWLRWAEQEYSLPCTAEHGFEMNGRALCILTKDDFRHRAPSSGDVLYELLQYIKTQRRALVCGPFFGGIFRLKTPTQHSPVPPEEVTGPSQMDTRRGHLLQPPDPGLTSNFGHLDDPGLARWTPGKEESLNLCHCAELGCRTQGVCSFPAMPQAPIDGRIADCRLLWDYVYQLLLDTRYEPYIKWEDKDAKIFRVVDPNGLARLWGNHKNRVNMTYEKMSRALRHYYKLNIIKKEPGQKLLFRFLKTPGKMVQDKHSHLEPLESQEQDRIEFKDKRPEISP
# How it was run: as §1
# ETV3 = target: T7, ETV3 (Homo sapiens, UniProt P41162-2 1-143)
# T7 sequence: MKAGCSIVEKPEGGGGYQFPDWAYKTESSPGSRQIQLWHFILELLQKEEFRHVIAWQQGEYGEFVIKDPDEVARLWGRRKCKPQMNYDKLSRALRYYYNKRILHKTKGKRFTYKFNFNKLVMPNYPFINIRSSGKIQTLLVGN
# How it was run: as §1
# ETV6 = ETV6 (Homo sapiens, UniProt P41212 1-452)
# How it was run: as §1
# ETV1, sequence (P50549 whole entry): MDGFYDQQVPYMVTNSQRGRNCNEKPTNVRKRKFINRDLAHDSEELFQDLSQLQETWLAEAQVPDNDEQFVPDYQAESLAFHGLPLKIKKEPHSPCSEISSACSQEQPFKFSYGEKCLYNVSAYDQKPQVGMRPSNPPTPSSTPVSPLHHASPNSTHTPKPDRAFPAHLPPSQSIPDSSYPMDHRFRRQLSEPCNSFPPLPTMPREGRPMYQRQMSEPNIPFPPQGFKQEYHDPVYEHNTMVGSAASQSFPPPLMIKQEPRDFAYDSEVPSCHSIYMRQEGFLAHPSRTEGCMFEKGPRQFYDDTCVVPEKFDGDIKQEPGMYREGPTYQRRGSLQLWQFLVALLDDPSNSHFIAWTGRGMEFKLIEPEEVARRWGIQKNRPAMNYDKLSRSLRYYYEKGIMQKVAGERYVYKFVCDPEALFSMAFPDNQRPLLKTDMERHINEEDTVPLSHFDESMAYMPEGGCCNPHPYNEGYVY
# ETV6, sequence (P41212 whole entry): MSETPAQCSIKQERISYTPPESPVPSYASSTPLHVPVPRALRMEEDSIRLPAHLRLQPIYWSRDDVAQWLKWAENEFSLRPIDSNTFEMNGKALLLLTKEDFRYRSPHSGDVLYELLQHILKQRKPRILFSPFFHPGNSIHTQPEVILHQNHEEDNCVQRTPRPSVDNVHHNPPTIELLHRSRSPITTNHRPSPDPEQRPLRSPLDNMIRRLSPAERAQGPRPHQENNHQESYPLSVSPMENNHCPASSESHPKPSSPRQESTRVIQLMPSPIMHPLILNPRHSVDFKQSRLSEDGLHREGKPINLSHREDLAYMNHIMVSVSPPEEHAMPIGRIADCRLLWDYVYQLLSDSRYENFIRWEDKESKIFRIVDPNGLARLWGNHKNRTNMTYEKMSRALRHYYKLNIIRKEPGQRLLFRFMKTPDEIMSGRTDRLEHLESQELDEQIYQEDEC
# ELF4, sequence (Q99607 whole entry, the tested form may be a part): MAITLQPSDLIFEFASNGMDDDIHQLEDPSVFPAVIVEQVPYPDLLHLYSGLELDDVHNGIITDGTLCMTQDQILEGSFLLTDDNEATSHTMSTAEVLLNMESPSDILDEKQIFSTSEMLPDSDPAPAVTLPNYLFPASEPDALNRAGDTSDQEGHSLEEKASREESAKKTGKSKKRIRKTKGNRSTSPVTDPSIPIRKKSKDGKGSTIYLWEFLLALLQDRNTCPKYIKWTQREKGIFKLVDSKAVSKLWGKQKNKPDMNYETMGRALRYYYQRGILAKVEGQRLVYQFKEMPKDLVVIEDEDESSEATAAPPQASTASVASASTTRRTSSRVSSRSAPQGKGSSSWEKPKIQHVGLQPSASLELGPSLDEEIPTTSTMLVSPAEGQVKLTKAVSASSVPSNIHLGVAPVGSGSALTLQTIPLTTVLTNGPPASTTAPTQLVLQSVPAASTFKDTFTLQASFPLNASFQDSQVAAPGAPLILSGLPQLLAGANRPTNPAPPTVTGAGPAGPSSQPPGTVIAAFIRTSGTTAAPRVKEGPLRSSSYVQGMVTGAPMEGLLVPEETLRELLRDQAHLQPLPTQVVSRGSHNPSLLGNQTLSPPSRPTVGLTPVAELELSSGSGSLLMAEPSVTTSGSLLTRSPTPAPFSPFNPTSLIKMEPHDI
sequence,measurement,setting,value
GCTATC,binding signal,ELF4,"1.14 fold enrichment (6-mer frequency, TF over GST control)"
same,binding signal,ETV2,"1.04 fold enrichment (6-mer frequency, TF over GST control)"
same,binding signal,ELF3,"1.04 fold enrichment (6-mer frequency, TF over GST control)"
same,binding signal,ETV1,"1.09 fold enrichment (6-mer frequency, TF over GST control)"
same,binding signal,ERF,"1.13 fold enrichment (6-mer frequency, TF over GST control)"
same,binding signal,ETV3L,"1.07 fold enrichment (6-mer frequency, TF over GST control)"
same,binding signal,ETS2,"1.01 fold enrichment (6-mer frequency, TF over GST control)"
same,binding signal,ETV7,"1.18 fold enrichment (6-mer frequency, TF over GST control)"
same,binding signal,ETV3,"1.03 fold enrichment (6-mer frequency, TF over GST control)"
same,binding signal,ETV6,"1.06 fold enrichment (6-mer frequency, TF over GST control)"
